Experimental data as given in PubChem BioAssay (NCATS).
Results filed as inconclusive are left out. Active and inactive are the calls of the source. The call rests on the fitted dose curve; in most records, active means well fitted inhibition curve with a large enough effect; inconclusive means small, poorly fitted or top-dose-only effect; inactive means flat fitted curve, though single readings scatter.

Legend:
Assay in all cases: qHTS profiling for inhibitors of Plasmodium falciparum proliferation (AID 504749); further: nearly all actives have a fitted effect of over 60% in size
Conditions in all cases: P. falciparum in erythrocytes, SYBR Green DNA, 72 h; series mostly up to 28.7 µM
ATS95 = test system: ATS95
In short: (§1)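 Three-day growth assay of blood-stage parasites in erythrocytes (0.3% parasitemia, 2.5% hematocrit) at 37 C, 5% CO2, quantified by SYBR Green DNA staining after overnight detergent lysis.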

C2A = test system: C2A
In short: as §1

CP217 = test system: CP217
In short: as §1

CP237 = test system: CP237
In short: as §1

CP238 = test system: CP238
In short: as §1

CP250 = test system: CP250
In short: as §1

CP252 = test system: CP252
In short: as §1

CP256 = test system: CP256
In short: as §1

CP262 = test system: CP262
In short: as §1

CP265 = test system: CP265
In short: as §1

CP266 = test system: CP266
In short: as §1

CP268 = test system: CP268
In short: as §1

CP269 = test system: CP269
In short: as §1

CP305 = test system: CP305
In short: as §1

CP325 = test system: CP325
In short: as §1

CP329 = test system: CP329
In short: as §1

Dd2 = test system: Dd2
In short: as §1

ECU = test system: ECU
In short: as §1

HB3 = test system: HB3
In short: as §1

SC27B = test system: SC27B
In short: as §1

Measured: Potency

OCCN1CC(O)C(O)C(O)C1CO (stereo not given)
inactive: all assays above

CC1OC(OC2CCC3(C)C(CCC4C3CC(O)C3(C)C(C5=CC(=O)OC5)CCC43O)C2)CC(O)C1OC1CC(O)C(OC2CC(O)C(OC3OC(CO)C(O)C(O)C3O)C(C)O2)C(C)O1 (stereo not given)
inactive: all assays above

C[C@H]1OC(OC2C(O)[C@@H](O)C(OC3C(O)[C@@H](O)C(O)O[C@@H]3CO)O[C@@H]2CO)[C@H](O)C(O)C1N[C@H]1C=C(CO)[C@@H](O)[C@H](O)C1O (stereo not given in full)
inactive: all assays above

CC(=O)OCC(=O)[C@@]1(O)CCC2C3C[C@H](C)C4=CC(=O)C=CC4(C)C3C(O)CC21C (stereo not given in full)
inactive: all assays above
